This passage reports Percent Effect results from ChEMBL document CHEMBL3988442, “University of Dundee, Small-Polar-MMV Screening Library” (2021).

Design in all cases: scale not given: direction of the effect not stated beside the values
For assay [1], the target named is Protein translocase subunit SecA (Escherichia coli (strain K12)) (UniProt P10408). The experiment in a line: Assay to Identify E. coli SecA ATPase Inhibitors. Type of assay: functional. Particulars: 30 µM.
In assay [2] the target is T1, Ubiquitin-activating enzyme e1, putative (Leishmania donovani (strain BPK282A1)) (UniProt E9BSI1).
T1 sequence (whole entry): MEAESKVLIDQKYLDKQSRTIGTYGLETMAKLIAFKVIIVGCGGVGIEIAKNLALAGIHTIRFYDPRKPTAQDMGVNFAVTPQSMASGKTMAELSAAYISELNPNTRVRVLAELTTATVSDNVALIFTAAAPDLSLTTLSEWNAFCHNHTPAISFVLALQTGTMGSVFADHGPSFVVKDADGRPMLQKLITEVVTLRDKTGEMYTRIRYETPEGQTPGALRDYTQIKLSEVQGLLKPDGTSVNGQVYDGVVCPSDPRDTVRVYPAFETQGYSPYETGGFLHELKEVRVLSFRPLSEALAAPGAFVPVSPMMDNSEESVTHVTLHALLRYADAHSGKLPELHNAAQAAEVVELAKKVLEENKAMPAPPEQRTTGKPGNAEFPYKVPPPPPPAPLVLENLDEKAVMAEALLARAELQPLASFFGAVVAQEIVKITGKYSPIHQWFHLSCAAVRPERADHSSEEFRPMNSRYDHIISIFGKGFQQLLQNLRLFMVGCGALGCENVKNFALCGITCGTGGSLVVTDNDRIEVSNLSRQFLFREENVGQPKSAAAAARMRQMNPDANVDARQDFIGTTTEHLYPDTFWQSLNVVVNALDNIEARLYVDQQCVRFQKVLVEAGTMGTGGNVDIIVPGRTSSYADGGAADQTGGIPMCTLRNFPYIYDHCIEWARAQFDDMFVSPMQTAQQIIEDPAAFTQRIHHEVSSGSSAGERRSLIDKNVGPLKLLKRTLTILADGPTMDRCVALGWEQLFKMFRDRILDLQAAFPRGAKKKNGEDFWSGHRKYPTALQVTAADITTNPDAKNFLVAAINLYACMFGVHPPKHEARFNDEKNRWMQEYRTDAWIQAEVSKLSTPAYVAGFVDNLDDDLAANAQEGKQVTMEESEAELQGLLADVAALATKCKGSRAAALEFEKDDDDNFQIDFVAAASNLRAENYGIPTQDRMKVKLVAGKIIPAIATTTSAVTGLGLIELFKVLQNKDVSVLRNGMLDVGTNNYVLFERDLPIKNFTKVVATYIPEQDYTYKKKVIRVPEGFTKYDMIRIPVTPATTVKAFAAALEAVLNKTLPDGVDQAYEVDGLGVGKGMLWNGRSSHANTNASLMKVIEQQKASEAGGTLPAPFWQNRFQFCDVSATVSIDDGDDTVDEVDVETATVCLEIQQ
Nature of the assay: Leishmania donovani Ubiquitin Activating Enzyme (LdE1). Type of assay: functional. Particulars: 30 µM.

Assay [3] deals with AMP-activated protein kinase, AMPK (Homo sapiens) (UniProt P54646+O43741+P54619+Q9UGJ0+Q9Y478+Q13131+Q9UGI9). Nature of the assay: AMP-dependent Kinase enzyme assay. An in vitro enzyme assay that detects ADP turnover that is directly proportional to AMPK activity. This uses naive AMPK that is activated during the assay with MK-8722. Type of assay: functional. Particulars: 30 µM.

Assay [4] has as its target Sialic acid-binding Ig-like lectin 9 (Homo sapiens) (UniProt Q9Y336). Nature of the assay: Hs-Siglec9 ALPHAscreen SOP 20170721. The conditions noted are these: 10 µM. For orientation: Alpha assays give light when donor and acceptor beads are brought close together.
Assay [5] deals with Trypanosoma cruzi. The experiment in a line: Trypanosoma cruzi phosphomannomutase and mannose-1-phosphate guanylyltransferase assay. Type of assay: functional. The conditions noted are these: 10 µM.
Assay [6] deals with T2, Arginase-2, mitochondrial (Homo sapiens) (UniProt P78540).
T2 sequence (whole entry): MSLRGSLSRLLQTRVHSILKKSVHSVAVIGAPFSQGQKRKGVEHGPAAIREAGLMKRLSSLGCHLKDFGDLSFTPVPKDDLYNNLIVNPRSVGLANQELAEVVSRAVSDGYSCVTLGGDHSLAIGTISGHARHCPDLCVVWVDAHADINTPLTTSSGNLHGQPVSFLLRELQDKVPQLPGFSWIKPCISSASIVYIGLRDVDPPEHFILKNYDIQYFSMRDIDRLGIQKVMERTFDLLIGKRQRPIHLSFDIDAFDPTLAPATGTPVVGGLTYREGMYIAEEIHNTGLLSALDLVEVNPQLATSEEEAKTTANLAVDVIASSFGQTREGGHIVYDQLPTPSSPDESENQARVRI
Nature of the assay: in vitro enzyme assay to detect the production of urea directly proportional to the activity of Arginase II. Further: in the data most compounds retested in dose-response had high values. Type of assay: functional. The conditions noted are these: 33.3 µM.

In assay [7] the target is T3, Proteasome subunit beta (Trypanosoma cruzi) (UniProt O96673).
T3 sequence (whole entry): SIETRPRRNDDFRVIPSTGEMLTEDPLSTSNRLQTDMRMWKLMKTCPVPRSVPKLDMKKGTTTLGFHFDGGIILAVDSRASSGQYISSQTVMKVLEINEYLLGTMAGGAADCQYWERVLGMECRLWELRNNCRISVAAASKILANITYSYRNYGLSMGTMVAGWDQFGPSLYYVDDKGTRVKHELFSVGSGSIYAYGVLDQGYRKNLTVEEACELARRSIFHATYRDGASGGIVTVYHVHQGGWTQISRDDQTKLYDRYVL
The experiment in a line: Trypanosoma cruzi proteasome chymotrypsin-like activity (TcProtChymo) assay. Further: in the data most compounds retested in dose-response had high values. Type of assay: functional. The conditions noted are these: 9.37 µM.

For assay [8], the species on record is Homo sapiens. The experiment in a line: To identify inhibition of the IFN signalling (Jak-Stat) pathway via expression of an eGFP reporter gene under the control of an IFN-stimulated response element (ISRE) containing MxA promoter. Type of assay: functional. Particulars: 30 µM. Background: Reporter assays use an easily measured gene product as a stand-in for the process of interest.

Assay [9] deals with T4, Tyrosyl-tRNA synthetase, putative (Trypanosoma cruzi (strain CL Brener)) (UniProt Q4DSP6).
T4 sequence (whole entry): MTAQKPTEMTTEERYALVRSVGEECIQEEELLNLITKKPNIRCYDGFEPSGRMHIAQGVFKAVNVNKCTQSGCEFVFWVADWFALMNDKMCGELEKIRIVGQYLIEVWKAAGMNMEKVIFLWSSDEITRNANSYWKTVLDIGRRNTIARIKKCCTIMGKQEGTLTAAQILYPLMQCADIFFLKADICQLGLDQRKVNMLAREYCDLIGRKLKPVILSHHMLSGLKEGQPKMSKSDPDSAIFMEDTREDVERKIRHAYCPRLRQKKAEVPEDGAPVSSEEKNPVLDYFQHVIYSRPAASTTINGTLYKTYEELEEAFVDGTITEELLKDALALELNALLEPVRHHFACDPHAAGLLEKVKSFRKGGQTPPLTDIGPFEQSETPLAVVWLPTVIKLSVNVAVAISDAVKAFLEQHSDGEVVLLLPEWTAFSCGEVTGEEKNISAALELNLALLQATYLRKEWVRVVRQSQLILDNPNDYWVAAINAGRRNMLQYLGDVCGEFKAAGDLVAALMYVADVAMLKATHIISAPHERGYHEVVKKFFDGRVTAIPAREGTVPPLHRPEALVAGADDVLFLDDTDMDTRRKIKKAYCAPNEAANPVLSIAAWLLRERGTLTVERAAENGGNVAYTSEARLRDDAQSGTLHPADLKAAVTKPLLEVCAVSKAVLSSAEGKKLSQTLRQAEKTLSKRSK
The experiment in a line: Trypanosoma cruzi tyrosyl tRNA synthetase (TcYRS) _High Tyrosine SOP. Further: in the data most compounds retested in dose-response had high values. The conditions noted are these: 30 µM. Type of assay: functional.

Assay [10] deals with T4, Tyrosyl-tRNA synthetase, putative (Trypanosoma cruzi (strain CL Brener)). Nature of the assay: Trypanosoma cruzi tyrosyl tRNA synthetase (TcYRS) SOP. Type of assay: functional. Particulars: 30 µM.
The target in assay [11] is Chromo domain-containing protein 1 (Saccharomyces cerevisiae (strain ATCC 204508 / S288c) (Baker's yeast)) (UniProt P32657). The experiment in a line: ScCHD-1 Enzyme Inhibition Assay. Further: in the data most compounds retested in dose-response had high values. Type of assay: functional. Particulars: 30 µM.
Chain of Chromo domain-containing protein 1 (Saccharomyces cerevisiae (strain ATCC 204508 / S288c) (Baker's yeast)) (P32657 whole entry, the tested form may be a part): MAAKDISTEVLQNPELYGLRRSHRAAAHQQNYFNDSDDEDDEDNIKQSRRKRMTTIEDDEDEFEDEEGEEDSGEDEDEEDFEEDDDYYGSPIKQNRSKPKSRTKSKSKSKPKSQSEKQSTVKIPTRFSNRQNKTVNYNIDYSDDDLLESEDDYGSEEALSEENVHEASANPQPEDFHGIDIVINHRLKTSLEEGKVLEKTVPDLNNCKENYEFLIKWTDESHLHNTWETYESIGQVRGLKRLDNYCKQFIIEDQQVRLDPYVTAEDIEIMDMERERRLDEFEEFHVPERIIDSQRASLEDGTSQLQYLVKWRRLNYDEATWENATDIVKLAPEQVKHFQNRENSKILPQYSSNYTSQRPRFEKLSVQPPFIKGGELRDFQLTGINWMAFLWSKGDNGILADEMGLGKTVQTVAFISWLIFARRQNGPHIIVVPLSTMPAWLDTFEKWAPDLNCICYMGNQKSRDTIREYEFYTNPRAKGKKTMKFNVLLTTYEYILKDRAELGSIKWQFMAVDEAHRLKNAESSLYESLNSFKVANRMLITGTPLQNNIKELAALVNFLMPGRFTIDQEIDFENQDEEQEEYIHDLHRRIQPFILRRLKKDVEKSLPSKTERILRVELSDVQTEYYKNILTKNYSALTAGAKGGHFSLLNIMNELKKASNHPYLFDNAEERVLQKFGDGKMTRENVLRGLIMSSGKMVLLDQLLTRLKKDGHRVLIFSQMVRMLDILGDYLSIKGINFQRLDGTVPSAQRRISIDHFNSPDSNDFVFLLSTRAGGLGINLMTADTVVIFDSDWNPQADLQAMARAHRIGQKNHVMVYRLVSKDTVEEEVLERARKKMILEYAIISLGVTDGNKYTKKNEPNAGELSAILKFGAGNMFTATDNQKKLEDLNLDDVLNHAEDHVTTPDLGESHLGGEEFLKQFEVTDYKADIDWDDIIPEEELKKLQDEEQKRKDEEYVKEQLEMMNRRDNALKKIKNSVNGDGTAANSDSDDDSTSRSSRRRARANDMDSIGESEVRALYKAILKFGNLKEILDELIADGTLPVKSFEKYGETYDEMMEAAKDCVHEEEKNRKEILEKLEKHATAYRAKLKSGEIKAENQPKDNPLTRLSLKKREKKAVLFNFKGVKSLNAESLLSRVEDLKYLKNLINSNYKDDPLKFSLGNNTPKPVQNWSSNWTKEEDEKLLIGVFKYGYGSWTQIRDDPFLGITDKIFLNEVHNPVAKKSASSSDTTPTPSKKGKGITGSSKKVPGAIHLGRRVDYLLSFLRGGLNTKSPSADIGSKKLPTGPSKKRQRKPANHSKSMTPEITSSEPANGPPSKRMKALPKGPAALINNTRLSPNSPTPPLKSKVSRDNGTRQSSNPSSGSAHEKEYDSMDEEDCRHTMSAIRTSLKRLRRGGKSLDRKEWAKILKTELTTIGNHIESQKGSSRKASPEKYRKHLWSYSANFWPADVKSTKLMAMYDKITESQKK

For some assays here: Measured potencies and affinities stand elsewhere.

Chain of Protein translocase subunit SecA (Escherichia coli (strain K12)) (P10408 whole entry): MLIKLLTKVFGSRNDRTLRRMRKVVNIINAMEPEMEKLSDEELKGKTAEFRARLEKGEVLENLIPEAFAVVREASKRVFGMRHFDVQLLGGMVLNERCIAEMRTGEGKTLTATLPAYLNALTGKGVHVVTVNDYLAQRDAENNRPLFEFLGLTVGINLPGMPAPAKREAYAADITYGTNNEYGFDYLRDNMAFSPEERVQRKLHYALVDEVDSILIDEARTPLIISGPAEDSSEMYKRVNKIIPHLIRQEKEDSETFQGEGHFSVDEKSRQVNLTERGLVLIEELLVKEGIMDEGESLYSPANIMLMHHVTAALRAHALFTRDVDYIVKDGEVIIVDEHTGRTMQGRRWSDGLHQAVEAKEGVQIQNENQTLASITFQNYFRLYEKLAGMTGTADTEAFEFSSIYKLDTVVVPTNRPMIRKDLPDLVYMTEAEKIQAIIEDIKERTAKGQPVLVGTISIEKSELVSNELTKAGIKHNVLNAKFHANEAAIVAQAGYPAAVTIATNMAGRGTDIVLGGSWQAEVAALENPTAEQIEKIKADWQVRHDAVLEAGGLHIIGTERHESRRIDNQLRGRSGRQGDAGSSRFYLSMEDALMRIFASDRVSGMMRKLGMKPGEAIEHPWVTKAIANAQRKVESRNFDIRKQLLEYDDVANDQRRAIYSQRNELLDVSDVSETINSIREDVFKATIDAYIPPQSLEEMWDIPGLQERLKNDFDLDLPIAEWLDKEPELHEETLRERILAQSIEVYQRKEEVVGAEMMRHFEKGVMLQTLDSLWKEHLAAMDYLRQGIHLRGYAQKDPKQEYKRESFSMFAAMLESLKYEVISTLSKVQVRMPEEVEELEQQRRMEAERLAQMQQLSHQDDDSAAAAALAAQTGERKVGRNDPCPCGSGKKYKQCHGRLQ
Chain of Sialic acid-binding Ig-like lectin 9 (Homo sapiens) (Q9Y336 whole entry): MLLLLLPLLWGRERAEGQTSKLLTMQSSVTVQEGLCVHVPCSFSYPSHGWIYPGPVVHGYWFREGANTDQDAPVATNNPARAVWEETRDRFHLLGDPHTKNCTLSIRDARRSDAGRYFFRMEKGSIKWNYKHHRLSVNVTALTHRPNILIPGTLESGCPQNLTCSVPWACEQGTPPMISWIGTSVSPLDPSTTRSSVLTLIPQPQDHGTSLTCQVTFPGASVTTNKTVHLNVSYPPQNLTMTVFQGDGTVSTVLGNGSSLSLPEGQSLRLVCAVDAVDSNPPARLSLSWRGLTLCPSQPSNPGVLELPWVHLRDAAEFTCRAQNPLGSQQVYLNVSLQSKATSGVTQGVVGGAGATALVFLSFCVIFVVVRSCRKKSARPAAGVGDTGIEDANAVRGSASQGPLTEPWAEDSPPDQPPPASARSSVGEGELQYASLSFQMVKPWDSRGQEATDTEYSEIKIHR

As for `O=C(NCC1CC1)C1CSCN1S(=O)(=O)c1cccc(F)c1` (stereo not given), the Percent Effect is -1.87% in assay [1]; 8.22% in assay [2]; -0.192% in assay [3]; -1.84% in assay [4]; 2.94% in assay [5]; -0.455% in assay [6]. Also, the Percent Effect in assay [7] was 25%; in [8], -0.563%; in assay [9], 4.3%; in [10] it was 12.5%; in [11] it was -3.76%.
Consider `Cc1ccc2c(c1)OCCCC2NCc1nnc2n1CCCCC2` (stereo not given), for which the Percent Effect in assay [1] is -3.75%; in assay [2], 2.7%; in assay [3], -4.22%; in assay [4] it was 17.1%; in assay [5], 5.57%; in assay [6] it was 2.23%. Besides, the Percent Effect in assay [7] is 0.772%; in assay [8] it was -5.39%; in [9], -15.1%; in [10] it was 6.17%; in [11], -11.7%.
With `Cc1ccc(C2C3=C(COC3=O)Nc3[nH]nc(C)c32)cc1C` (stereo not given), the Percent Effect is -2.97% in [1]; 9.33% in assay [2]; 12.5% in [3]; -3.88% in assay [4]; -4.71% in assay [5]; -4.75% in [6]. The Percent Effect in assay [7] is 10.7%; in assay [8], 30.1%; in assay [9], -22.2%; in assay [10], -23.1%; in assay [11], -11.7%.
As for `Cc1nc(C)c(C(=O)NCCNC(=O)c2ccc(F)cc2F)s1`, the Percent Effect in assay [1] is -1.94%; in assay [2], 10.8%; in [3] it was -1.06%; in assay [4], 22.4%; in [5], 5.85%; in [6], -4.25%. Besides, the Percent Effect in assay [7] is 15.8%; in [8] it was 16.4%; in assay [9], 8.91%; in [10] it was 23.2%; in assay [11], -8.6%.
For `COc1ccccc1OCCN1CCC(N2CCNC2=O)CC1`, the Percent Effect in [1] was -6.27%; in assay [2], 5.41%; in assay [3], 1.68%; in [4], 3.47%; in [5], -5.66%; in assay [6], 3.51%. Also, the Percent Effect in [7] is 12%; in assay [8], 18.9%; in assay [9], -3.96%; in assay [10], -13.4%; in assay [11], 0.174%.
As to `Cc1cc(=O)[nH]c(SCC(=O)N(C)CC2Cc3ccccc3CN2C)n1` (stereo not given), the Percent Effect was -6.85% in assay [1]; 5.41% in assay [2]; -2.17% in [3]; -6.16% in assay [4]; -0.489% in assay [5]; -0.744% in assay [6]. Further, the Percent Effect in assay [7] was 5.75%; in assay [8], -12.2%; in assay [9], 6.45%; in assay [10], 8.64%; in assay [11] it was -4.63%.
For `CCOCC1CN(C)Cc2cnn(CC3CCCC3)c21` (stereo not given), the Percent Effect in assay [1] worked out at 0.927%; in [2], 5.48%; in [3], 0.312%; in [4] it was 7.92%; in assay [5], 7.14%; in [6], 2%. The Percent Effect was 9.68% in assay [7]; -29.3% in assay [8]; 7.29% in assay [9]; 11.1% in [10]; -3.7% in assay [11].
As for `CCOc1ccccc1CSc1nnc(CC2CCS(=O)(=O)C2)n1C` (stereo not given), the Percent Effect in assay [1] was -2.9%; in assay [2], 2.7%; in assay [3], -1.67%; in assay [4], 1.02%; in assay [5], -3.42%; in assay [6], 1.74%. In addition, the Percent Effect in assay [7] is 9.19%; in [8], 5.04%; in [9] it was 3.23%; in assay [10], 11.1%; in [11], -8.57%.
Regarding `COC[C@@]12CCO[C@@H]1CCN(C(=O)COc1ccccc1OC)C2`, the Percent Effect in assay [1] is 0.312%; in assay [2] it was 8.22%; in assay [3] it was -2.94%; in [4], 5.31%; in assay [5] it was -4.76%; in assay [6] it was -2.4%. Further, the Percent Effect is 17.2% in assay [7]; 3.04% in assay [8]; 5.21% in assay [9]; 11.1% in [10]; -3.51% in assay [11].
Take `CC(=O)NCCc1ccc(C(=O)N2CCCC2c2cnn(C)c2)cc1` (stereo not given): the Percent Effect is -1.4% in [1]; 21.1% in [2]; -6.64% in [3]; -8.62% in [4]; 2.89% in [5]; -3.6% in assay [6]. Moreover, the Percent Effect in [7] is 11.9%; in assay [8], 1.72%; in assay [9], 4.43%; in assay [10], 16.1%; in assay [11], -8.59%.
